# According to PubChem BioAssay (NCATS):
# Inconclusive results are not listed. Where a call stands in place of a potency, no number is given. Activity calls are given as the source filed them. Calls come from the whole dose curve; as a rule, active = well fitted curve in the direction sought with a large enough effect; inconclusive = small, poorly fitted or top-dose-only effect, or another doubt; inactive = no such curve, though single readings can be large; an effect the other way counts as inactive or inconclusive.
# System: Zika virus NS2B-NS3 protease (unlinked)
# Experiment: Optimization of GU AMC qHTS for Zika virus inhibitors: Unlinked NS2B-NS3 protease assay (AID 1347151); note: nearly all actives have a fitted effect of over 80% in size; note: potency is the fitted concentration of half-maximal effect
# Conditions: recombinant ZIKV NS2B-NS3 protease, fluorogenic AMC substrate; series mostly up to 52.5 µM
# Outline: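 Noncovalent complex of NS2B hydrophilic domain and NS3 protease domain, 25 nM final, in 10 mM Tris-HCl pH 8.0, 0.01% Tween 20. AMC fluorescence change over 15 min at room temperature was fitted to a 4-parameter Hill equation.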
row,SMILES,Potency
1,Cc1cc(Cl)ccc1OCCCC(=O)NO,inactive
2,CCOC(=O)C(C)Oc1cccc2c(=O)n(CC(=O)Nc3ccc4c(c3)OCCO4)ccc12 (stereo not drawn),21.2 µM (active)
3,CN(C)CCCC1(c2ccc(F)cc2)OCc2cc(C#N)ccc21 (stereo not drawn),inactive
4,O=C1c2ccccc2-c2n[nH]c3cccc1c23,11.9 µM (active)
5,Cc1cccc(C#Cc2ccccc2)n1,inactive
6,COc1ccc2cc([C@H](C)C(=O)O)ccc2c1,23.8 µM (active)
7,O=c1cc(N2CCOCC2)oc2c(-c3ccccc3)cccc12,26.7 µM (active)

# System: Zika virus NS2B-NS3 protease
# Experiment: Primary screen GU AMC qHTS for Zika virus inhibitors (AID 1347154); note: nearly all actives have a fitted effect of over 70% in size
# Conditions: Zika NS2B-NS3 unlinked protease, AMC fluorogenic substrate; series mostly up to 54.1 µM
# Outline: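 Unlinked Zika NS2B hydrophilic domain–NS3 protease complex at 25 nM in 10 mM Tris-HCl pH 8.0, 0.01% Tween 20, with an AMC peptide substrate. Fluorescence change (340/450 nm) over 15 min at room temperature, normalized to controls, fitted to 4-parameter Hill.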
row,SMILES,Potency
1,Cc1cc(Cl)ccc1OCCCC(=O)NO,inactive
2,COc1c(O)cc2c(c1O)[C@@H]1O[C@H](CO)[C@@H](O)[C@H](O)[C@H]1OC2=O,inactive
3,CCN(CC)CCOc1ccc(Cc2ccccc2)cc1,inactive
4,CC1=C(C(=O)O)N2C(=O)[C@@H](NC(=O)[C@H](N)C3=CCC=CC3)[C@H]2SC1,inactive
5,CC(C)Oc1ccc2c(=O)c(-c3ccccc3)coc2c1,inactive
6,CCCc1cc(=O)[nH]c(=S)[nH]1,inactive
7,COC(=O)C1=C(C)NC(C)=C(C(=O)OCCCN2CCC(c3ccccc3)(c3ccccc3)CC2)C1c1cccc([N+](=O)[O-])c1 (stereo not drawn),inactive
8,O=C(OC1C[C@H]2CC[C@@H](C1)[N+]21CCCC1)C(O)(c1ccccc1)c1ccccc1 (stereo partly drawn),inactive
9,Cc1cc2c(s1)Nc1ccccc1N=C2N1CCN(C)CC1,inactive
10,NC(=O)Cc1cccc(C(=O)c2ccccc2)c1N,inactive
11,CCCCN(CCCC)CCC(O)c1cc2c(Cl)cc(Cl)cc2c2cc(C(F)(F)F)ccc12 (stereo not drawn),inactive
